Screening data as filed in PubChem.
HT1080 IDH1KD tx: kills HT-1080 cells with IDH1 knockdown; HT-1080 IDH1 knockdown viability, ATP luminescence, 48 h; Potency, µM (doses to about 46.1 µM), without a hit: at the highest dose activity, negative = toxicity, usual class: cytotoxic; 2% of 360,000 active; AID 686971;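 also: 0% = DMSO wells and -100% = cell-free medium wells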
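IDH1KD HT-1080 cells, 750/well, RPMI + 5% FBS; compound pinned after 2 h settling; 48 h, 37 °C; CellTiter-Glo luminescence; % activity normalised to DMSO and no-cell wells; curves fitted, classed by r2 and efficacy.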
TDP1 cell noCPT: qHTS for Inhibitors of human tyrosyl-DNA phosphodiesterase 1 (TDP1): qHTS in cells in absence of CPT | DT40 Tdp1-/- hTDP1 cells, no CPT, ATP luminescence, 48 h | Potency, µM (titrated, usually from 46.2 µM), without a hit: at the highest dose activity change, negative = growth inhibition, usual class: inhibitors | 15% of 420,000 active | AID 686978, 2013; also: nearly all actives have a fitted effect of over 55% in size
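Chicken DT40 Tdp1-/- cells stably complemented with human TDP1 were seeded at 400 cells/well with DMSO in place of 20 nM camptothecin. After compound pinning, cells grew at least 48 hr at 37 °C; viability read by CellTiter-Glo luminescence.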
KB-3-1 cytotox: KB-3-1 parental cell cytotoxicity | KB-3-1 viability, CellTiter-Glo ATP luminescence, 72 h | 1.4% of 400,000 active | Potency, µM (top dose mostly 46.1 µM), hits mostly cytotoxic; also: nearly all actives have a fitted effect of over 60% in size
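Cytotoxicity in the drug-sensitive parental line KB-3-1 was scored as loss of CellTiter-Glo luminescence following 72 h incubation with compound. Values come from curve fitting of normalized concentration-response data.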
HT1080NT lethal: kills 2HG-producing HT-1080-NT fibrosarcoma cells | HT-1080-NT fibrosarcoma viability, CellTiter-Glo ATP luminescence, 48 h | 1.6% of 360,000 active | AID 686970 | Potency, µM (series often up to 46.1 µM), without a hit: top-dose activity, negative = less viability, actives largely listed as cytotoxic;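 also: NT is the 2HG producing partner of a matched IDH1 knockdown line; 0% = DMSO-treated cells and -100% = media-only wells without cells; nearly all actives have a fitted effect of over 55% in size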
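A 48-hour cytotoxicity screen used HT-1080-NT cells plated 2 hours before compound delivery. ATP-based CellTiter-Glo luminescence measured viability, normalized to DMSO and no-cell controls.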
KB-V1 cytotox: kills drug-selected multidrug resistant KB-V1 cells; KB-V1 MDR cells viability, CellTiter-Glo, 72 h; Potency, µM (doses to about 46.1 µM), hits mostly cytotoxic; 3.4% of 400,000 active; AID 1347076; also: nearly all actives have a fitted effect of over 60% in size
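Cells of the MDR subline KB-V1 are plated, dosed with compound at multiple concentrations, and incubated 72 h at 37 degrees C; CellTiter-Glo is then added and luminescence read after 10 min.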
DT40 TDP1 CPT: growth inhibition of DT40 Tdp1-/-;hTDP1 cells with camptothecin (screen for TDP1 inhibitors) | Potency, µM (series often up to 46.2 µM), without a hit: top-dose activity change, negative = growth inhibition, most hits filed as inhibitors | 12% of 420,000 active | AID 686979 | chicken DT40 Tdp1-/-;hTDP1 cells + 20 nM CPT, ATP luminescence, 48 h; also: nearly all actives have a fitted effect of over 55% in size
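Chicken DT40 Tdp1-/- cells stably complemented with human TDP1 were seeded at 400 cells/well in medium containing 20 nM camptothecin, exposed to pin-transferred compounds, and grown at 37 °C for at least 48 hr. Viability was read as ATP luminescence.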
Numbers without * were called inactive; i = inactive; ? = inconclusive; . = no result given; [ ] = dose if it differs, or a comment. Compounds with a hit are over-represented: about 19% of the library has one in this group of screens. Calls follow the shape of the dose curve; as a rule, active = well fitted curve in the direction sought with a large enough effect; inconclusive = small, poorly fitted or top-dose-only effect, or another doubt; inactive = no such curve, though single readings can be large; an effect the other way counts as inactive or inconclusive. Unless noted, % is scaled to controls: 0 for no effect and ±100 for the full control effect; potency is read from the fitted curve at half-maximal effect.

SMILES	HT1080 IDH1KD tx	TDP1 cell noCPT	KB-3-1 cytotox	HT1080NT lethal	KB-V1 cytotox	DT40 TDP1 CPT
O=C1NCc2c1c1c3ccccc3[nH]c1c1[nH]c3ccccc3c21	.	2.8µM*	?	.	i	3.2µM*
Cc1nc(-c2cccc(CN(C)C(=O)Oc3ccc([N+](=O)[O-])cc3)c2)no1	-25%	16µM*	i	-18%	i	?
Oc1cc2c(cc1O)[C@H]1c3ccccc3CN[C@H]1CC2	.	18µM*	.	.	.	18µM*
COc1ccc(-n2c(/C=C/c3ccc(O)cc3)nc3ccccc3c2=O)cc1	?	21µM*	?	?	?	23µM*
COC(=O)C1=C(c2ccc(S(C)(=O)=O)cc2)C[C@@H]2CC[C@H]1N2C(=O)NCc1ccc(F)cc1	8%	-14%	i	13%	i	0%
O=C(/C=C/c1ccc(Cl)cc1)N[C@@]12CCC(=O)[C@@H]3Oc4c(O)ccc5c4[C@@]31CCN(CC1CC1)C2C5	.	10µM*	.	.	.	13µM*
S=P(N1CCOCC1)(N1CC1)N1CC1	-20%	6.5µM*	i	-9%	i	5.2µM*
CCCc1nc2ccccc2c(=O)n1-c1ccc(OC)cc1	2%	23µM*	i	5%	i	?
O=C(Cc1ccccc1F)N1CCN(CC(=O)N2CCCC2)CC1	15%	-9%	i	5%	i	17%
CN(C)c1ccc(C(O)P(=O)(OC2CCCCC2)OC2CCCCC2)cc1 (stereo unspecified)	-1%	-30%	?	14%	i	?
S=C=Nc1cccc(C2(N3CCCCC3)CCCCC2)c1	18µM*	16µM*	i	23µM*	i	21µM*
C[C@@H]1CN([C@@H](C)CO)C(=O)CCCn2cc(nn2)CO[C@H]1CN(C)C(=O)Oc1cccc2ccccc12	5%	-8%	i	7%	i	-25%
Cc1cc(C)cc(OCCOc2cccc(C=C3C(=O)NC(=O)NC3=O)c2)c1	-11%	?	?	-3%	?	18µM*
O=c1cc(CN2CC=C(c3ccccc3)CC2)c2c(ccc3ccccc32)o1	?	21µM*	i	16%	i	?
O=C1c2ccccc2-n2nnc(-c3ccccc3)c2C2c3cc(Br)ccc3CCN12 (stereo unspecified)	14%	?	i	17%	i	-16%
C[C@]12CCC3C(CC[C@H]4C[C@@H](O)[C@H](O)C[C@]34C)C1CC[C@@H]2O (stereo partly specified)	2%	-11%	i	3%	i	-16%
CC(O)(CS(=O)(=O)c1ccccc1)C(=O)Nc1ccc(C(F)(F)F)cc1 (stereo unspecified)	-22%	-18%	i	?	15µM*	-30%
Cn1c(=O)c2c(nc(SCc3ccccc3)n2Cc2ccc(Cl)cc2)n(C)c1=O	-15%	?	i	1%	i	?
COc1cc(C(=O)N/N=C/C23CC[C@@H](O)CC2(O)CC[C@@H]2[C@@H]3CCC3(C)C(C4=CC(=O)OC4)CCC23O)ccc1O (stereo partly specified)	23µM*	-4%	i	-27%	i	0%
CN1C(=O)C[N+]([O-])=C(c2ccccc2)c2cc(Cl)ccc21	16%	-16%	i	1%	i	18%
c1ccc(CN2CCNCC2)cc1	.	-8%[166 µM]	.	.	.	11%[166 µM]
COc1ccc2c(c1)C1OCCNC1CC2 (stereo unspecified)	4%	-9%	i	11%	i	-8%
Cc1cc(N2CCN(C(=O)c3ccco3)CC2)n2nc(-c3cccc(Cl)c3)cc2n1	?	?	?	?	?	23µM*
COc1ccc(S(=O)(=O)N2c3ccc(F)cc3CCC2C)cc1 (stereo unspecified)	3.7µM*	0.58µM*	1.6µM*	1.8µM*	1.6µM*	0.92µM*
CCC(=NCCCn1ccnc1)c1c(O)n(-c2ccccc2)c(=O)[nH]c1=O	10%	-1%	i	9%	?	8%
SMILES	HT1080 IDH1KD tx	TDP1 cell noCPT	KB-3-1 cytotox	HT1080NT lethal	KB-V1 cytotox	DT40 TDP1 CPT
COc1cc2c(cc1OC)C(C(=O)NC(C)C)C1CCCCN1C2=O (stereo unspecified)	-1%	0%	i	2%	i	9%
CCCCc1nc2ccccc2c(=O)n1-c1cccc(OC)c1	.	18µM*	i	.	i	16µM*
CCCCc1ccc(NC(=O)c2cccn(Cc3ccc(Cl)cc3)c2=O)cc1	.	-22%	?	.	i	-22%
CCOC(=O)c1c(/N=C/C2C(=O)NC(=O)NC2=O)sc2c1CCC2	-11%	6%	i	-7%	i	11%
COc1cccc(C(=O)NCc2nc(-c3cccc(NC(=O)c4ccoc4C)c3)oc2C)c1OC	.	6.5µM*	.	.	.	?
c1ccc2c(CNC3CCCCC3)c[nH]c2c1	?	6.3µM*	?	?	i	2.5µM*
O=c1[nH]c2ccccc2n1C1CCN(C(CCc2ccccc2)c2nnnn2-c2ccc3c(c2)OCCO3)CC1 (stereo unspecified)	15µM*	2.9µM*	?	13µM*	23µM*	3.7µM*
COc1ccc(C(=O)OCC2CN2c2cccc([N+](=O)[O-])c2)cc1 (stereo unspecified)	-7%	-25%	i	16%	i	?
CC[C@]1(C2=NCCN2)Cc2ccccc2O1	.	-20%	.	.	.	5%
